The text below walks through data of PubChem BioAssay (Tox21).

Where “and” joins values, the source holds several entries; their conditions need not be identical. Equal values may be shown once. Inconclusive results are not listed. Where a call stands in place of a potency, no number is given. Calls of active or inactive are those of the source. Calls follow the shape of the full dose curve.

The target in the first assay is Thyrotropin receptor (Homo sapiens) (UniProt P16473). Description: qHTS assay to identify small molecule agonists of the thyroid stimulating hormone receptor (TSHR) signaling pathway (AID 1224843). Also: nearly all actives have a fitted effect of over 45% in size. The conditions noted are these: TSHR-HEK293 cells, cAMP HTRF, agonist mode, 30 min; series mostly up to 92.4 µM. The gist of the method: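 HEK293 cells stably bearing the thyrotropin receptor were plated at 800 cells/well and challenged with compound (30 min, RT). Accumulated cAMP was quantified via cAMP-d2 competing for cryptate-tagged antibody.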
Chain of Thyrotropin receptor (Homo sapiens) (P16473 whole entry, looked up): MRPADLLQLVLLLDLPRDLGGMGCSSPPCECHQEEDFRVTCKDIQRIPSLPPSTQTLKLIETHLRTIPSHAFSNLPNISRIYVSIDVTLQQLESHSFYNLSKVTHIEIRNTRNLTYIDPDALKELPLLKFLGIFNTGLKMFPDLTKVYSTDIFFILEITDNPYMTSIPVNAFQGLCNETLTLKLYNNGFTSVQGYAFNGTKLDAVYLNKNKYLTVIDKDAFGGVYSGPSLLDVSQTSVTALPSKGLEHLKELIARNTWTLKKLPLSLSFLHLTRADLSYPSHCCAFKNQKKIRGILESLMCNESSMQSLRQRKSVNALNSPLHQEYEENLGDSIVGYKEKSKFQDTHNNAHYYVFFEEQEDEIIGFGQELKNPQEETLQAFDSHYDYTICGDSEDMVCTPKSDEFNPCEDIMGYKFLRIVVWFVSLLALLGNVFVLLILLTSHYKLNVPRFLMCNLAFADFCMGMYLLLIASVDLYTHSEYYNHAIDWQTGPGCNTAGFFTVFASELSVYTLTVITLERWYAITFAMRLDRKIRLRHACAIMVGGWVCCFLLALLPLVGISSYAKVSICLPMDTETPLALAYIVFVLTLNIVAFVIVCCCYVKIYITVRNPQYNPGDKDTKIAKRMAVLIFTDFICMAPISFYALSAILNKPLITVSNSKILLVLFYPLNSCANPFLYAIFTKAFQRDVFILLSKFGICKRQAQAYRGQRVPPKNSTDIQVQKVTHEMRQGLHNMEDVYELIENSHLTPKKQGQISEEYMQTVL
A general note: In qHTS, concentration-response curves come from the screen itself.
For the molecule `C1CCNCC1`, the Potency entry was “inactive”.

Consider `O=C(O)CCCOc1ccc(Cl)cc1Cl`, for which the Potency result is “inactive”.

On to `COc1ccc2c(c1OC)C(=O)O[C@H]2[C@@H]1c2cc3c(cc2CCN1C)OCO3`, for which the Potency result is “inactive”.

In the case of `CNC(=O)Oc1cccc(N=CN(C)C)c1`, the Potency result is “inactive”.

As to `O=[N+]([O-])/C=C/c1ccccc1`, the Potency entry was “inactive”.

As for `Clc1ccccc1`, the Potency entry is “inactive”.

For `O=C(O)COc1cc(Cl)c(Cl)cc1Cl`, the Potency result is “inactive”.

Regarding `SCc1ccccc1`, the Potency result was “inactive”.

In the case of `O=C(O)c1ccc(=O)[nH]c1`, the Potency entry was “inactive”.

Turning to `Cc1cnc(C2=NC(C)(C(C)C)C(=O)N2)c(C(=O)O)c1` (configuration not stated), the Potency result is “inactive”.

In the case of `O=S(=O)(Cl)Cl`, the Potency entry was “inactive”.

For the molecule `Cc1ccccc1`, the Potency result was “inactive”.

As to `CCCC1CCCCN1` (configuration not stated), the Potency result is “inactive”.

With `C[Si](Cn1cncn1)(c1ccc(F)cc1)c1ccc(F)cc1`, the Potency result was “inactive”.

`O=C(O)C(F)(F)C(F)(F)C(F)(F)C(F)(F)C(F)(F)C(F)(F)C(F)(F)C(F)(F)F`: the Potency result was “inactive”.

As to `CCOP(=O)(O)C(N)=O`, the Potency result was “inactive”.

With `O=C(NCNC(=O)NC1C(=O)NC(=O)N1CO)NC1C(=O)NC(=O)N1CO` (configuration not stated), the Potency entry was “inactive”.

System in the next assay: not listed separately
Briefly: qHTS assay to identify small molecule agonists of the hypoxia (HIF-1) signaling pathway - cell viability counter screen (AID 1224844). Also: nearly all actives have a fitted effect of over 50% in size. Also: potency is read from the fitted curve at half-maximal effect. As to conditions: HRE-bla ME-180 viability, CellTiter-Glo luminescence, 17 h; series mostly up to 76.8 µM. In a few lines:
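ME-180 HRE-bla cells, 2,000/well, 0.5% dialyzed FBS; 5 hr settle, 17 hr compound at 37C/5% CO2; CCF4-AM reporter read first, then CellTiter-Glo luminescence after 30 min RT.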
For `CN1C(=O)CN=C(c2ccccc2)c2cc([N+](=O)[O-])ccc21`, the Potency result was “inactive”.

Regarding `C1CCNCC1`, the Potency result was “inactive”.

`O=C(O)CCCOc1ccc(Cl)cc1Cl`: the Potency entry is “inactive”.

With `COc1ccc2c(c1OC)C(=O)O[C@H]2[C@@H]1c2cc3c(cc2CCN1C)OCO3`, the Potency result was “inactive”.

Consider `CNC(=O)Oc1cccc(N=CN(C)C)c1`, for which the Potency entry is “inactive”.

`OCCCl`: the Potency entry is “inactive”.

`O=S(=O)(c1ccccc1)c1ccccc1`: the Potency entry is “inactive”.

As to `Clc1ccc2ccccc2c1`, the Potency entry is “inactive”.

`O=C(NC(=O)c1cc(F)c(F)cc1Cl)Nc1cc(F)ccc1N1CCC(C(=O)O)CC1`: the Potency entry is “inactive”.

Turning to `Clc1ccccc1`, the Potency entry was “inactive”.

Consider `SCc1ccccc1`, for which the Potency result was “inactive”.

Turning to `CC(C)[C@@H](C(=O)O[C@@H](C#N)c1cccc(Oc2ccccc2)c1)c1ccc(Cl)cc1`, the Potency result is “inactive”.

As to `O=C(O)C(O)C(O)C(=O)O` (configuration not stated), the Potency entry is “inactive”.

For the molecule `O=C(O)c1ccc(=O)[nH]c1`, the Potency result is “inactive”.

For `Cc1cnc(C2=NC(C)(C(C)C)C(=O)N2)c(C(=O)O)c1` (configuration not stated), the Potency entry was “inactive”.

Take `CCC[N+](CCC)(CCC)CCC`: the Potency entry is “inactive”.

On to `CCCCCCCCn1sccc1=O`, for which the Potency was 4.91 µM (active) and 3.63 µM (active).

`Cc1nc2ccccc2c(=O)n1-c1ccccc1Cl`: the Potency result was “inactive”.

For the molecule `C[N+]1(CCC(C(N)=O)(c2ccccc2)c2ccccc2)CCCCC1`, the Potency result is “inactive”.

For the molecule `CCCCC(CC)COC(=O)c1c(Br)c(Br)c(Br)c(Br)c1C(=O)OCC(CC)CCCC` (configuration not stated), the Potency entry was “inactive”.

For the molecule `O=S(=O)(Cl)Cl`, the Potency entry was “inactive”.

Turning to `Cc1ccccc1`, the Potency entry is “inactive”.

Consider `CCCC1CCCCN1` (configuration not stated), for which the Potency entry is “inactive”.

On to `CCCC[P+](CC)(CCCC)CCCC` (tested in a mixture with another compound), for which the Potency result is “inactive”.

As for `C[Si](Cn1cncn1)(c1ccc(F)cc1)c1ccc(F)cc1`, the Potency entry was “inactive”.

In the case of `O=C(O)C(F)(F)C(F)(F)C(F)(F)C(F)(F)C(F)(F)C(F)(F)C(F)(F)C(F)(F)F`, the Potency is 8.71 µM (active).

As to `CCOP(=O)(O)C(N)=O`, the Potency entry was “inactive”.

In the case of `C[C@]12C=CC3=C4CCC(=O)C=C4CC[C@H]3[C@@H]1CC[C@@H]2O`, the Potency entry is “inactive”.

On to `CC(C)(C)NCC(O)c1ccccc1Cl` (configuration not stated), for which the Potency result was “inactive”.

Consider `C=CCc1ccccc1O`, for which the Potency entry was “inactive”.
